Data taken from PubChem BioAssay AID743269 (The Scripps Research Institute Molecular Screening Center, 2014).
Hit rate of the full screen: of about 370,000 compounds, about 2,400 (0.65%) were called active. The sample as a whole holds a higher share of actives than the screen did. A number with no mark means an inactive call.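 How the source made its calls: active means inhibition above the screen-wide mean plus 3 SD (cut at about 13% in these data); inactive means the rest.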

What follows are compounds tested on HIV-1 integrase (with human LEDGF/p75) (assay: blockers of LEDGF/p75-dependent integrase strand transfer – biochemical, TR-FRET, high throughput, primary screen (AID 743269;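 further: signal is the Cy5 over europium emission ratio at 671 and 618 nm; 0% = plate median of compound wells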)). Conditions: TR-FRET IN-LEDGF/p75 DNA integration, Eu/Cy5; at 3.7 µM; stronger effect = higher value.

Row | SMILES | inhibition
1 | CCc1cc2c(NC3CCCC3)ncnc2s1 | -1.83%
2 | C#CCCN([C@H](C(=O)OC)C(C)C)S(=O)(=O)c1ccc(F)cc1Br | -3.33%
3 | O=S1(=O)c2c(cccc2N2CC[C@H](O)C2)O[C@@H]2CCN1C2 | 1.21%
4 | COc1ccc(N2CCN(CCNS(=O)(=O)c3ccc(C(C)(C)C)cc3)CC2)cc1 | 1.13%
5 | COCCCNC(=O)C[C@H]1C[C@@]2(C(=O)OC)C(=C[C@H](C(C)(C)C)O[C@@H]2C)N(Cc2ccc(Cl)cc2Cl)C1=O | 2.76%
6 | Oc1ccc(N=Cc2sc3ccccc3c2Cl)cc1 | 27.5% (active)
7 | COCCn1nnnc1C(c1cc2ccc(OC)cc2[nH]c1=O)N1CCc2ccccc2C1 (centres undefined) | 23.1% (active)
8 | C[C@@H](NC(=O)c1ccccc1OCC(=O)Nc1ccc(I)cc1)C(=O)N(C)Cc1ccccc1 | -0.62%
9 | CC(C)CSc1nnc(-c2cccnc2)n1Cc1ccccc1 | 1.09%
10 | COC(=O)c1cc(OC)c(OC)cc1NC(=O)CSc1ccc(C)cc1 | -3.23%
11 | Cc1ccc(-c2cnc(NC(=O)CCC(=O)N(C)Cc3ccccc3)n2C)cc1 | 38.1% (active)
12 | Cc1cc(=O)oc2c3c(cc(OCC(=O)N[C@H](C(=O)O)c4ccccc4)c12)OC(C)(C)CC3 | 18.2% (active)
13 | Clc1ccc(-n2c(COc3ccccc3)nnc2SCc2nc3ccccc3[nH]2)cc1 | -0.48%
14 | O=C1C(=O)N(Cc2ccc(-c3ccsc3)cc2)c2ccc(OC(F)(F)F)cc21 | 0.06%
15 | CC[C@@H](CCC(=O)N(c1ccccc1)c1ccccc1)C1CC1 | -0.47%
16 | COC(=O)[C@]12C[C@H](CC(=O)NCc3cccs3)C(=O)N(CCc3ccc(OC)c(OC)c3)C1=C[C@H](C(C)C)O[C@@H]2C1CC1 | 4.37%
17 | COc1ccc(N2CCN(CCNS(=O)(=O)c3ccc(Cl)s3)CC2)cc1 | -1.84%
18 | Cc1ccc(NC(=S)NNC(=O)CSc2nnc(SCc3ccccc3Cl)s2)cc1 | 3.99%
19 | CC(=O)Nc1ccc(NC(=O)CSc2nnc(COc3ccccc3C)n2CC2CCCO2)cc1 (centres undefined) | -8.13%
20 | COc1ccc(Cn2ccc3ccc(-c4ccc5ccn(Cc6ccccc6C)c5c4)cc32)cc1 | -3.41%
21 | FC(F)(F)c1cccc(Cn2ccc3ccc(-c4ccc5ccn(Cc6ccccc6)c5c4)cc32)c1 | 3.37%

Row | SMILES | inhibition
22 | O=[N+]([O-])c1ccc(C=Nc2ccc(Cl)cc2Cl)s1 | -0.56%
23 | COC(=O)c1ccc(COc2ccc(/C=C/C(=O)c3ccc(OC)c(CSCC(=O)O)c3)cc2OC)cc1 | 1.77%
24 | CCn1c2ccccc2c2cc(NC(=O)CSc3nnc(-c4ccccc4)n3-c3ccc(C)cc3)ccc21 | 0.64%
25 | NC1=NN(c2cccc(C(=O)O)c2)C(=O)C1 | 13.8% (active)
26 | CCC(c1ccc(NC(=O)OC(C)(C)C)cc1)c1cc(OC)cc(OC)c1 (centres undefined) | -0.14%
27 | CCOC(=O)c1cccc(NC(=O)CN(C)S(=O)(=O)c2ccc(-c3cocn3)s2)c1 | 2.14%
28 | Cn1c(SCc2nc3ccccc3s2)nnc1-c1ccc2c(c1)OCO2 | 14.7% (active)
29 | CCc1cc2cc(OC)ccc2nc1SCC(=O)Nc1cc(OC)c(OC)cc1C(=O)O | 17.2% (active)
30 | Cc1ccsc1-c1cc(C(=O)O)c2c(ccc3ccccc32)n1 | 0.22%
31 | Cc1ccc(C(=O)N(Cc2ccccn2)CC2CCCO2)cc1 (centres undefined) | -1.5%
32 | O=C(Cc1coc2ccc3ccccc3c12)NCc1cccs1 | 0.4%
33 | CC1(C(=O)NS(=O)(=O)c2cccs2)CCN1C(=O)Cc1ccc(-c2ccccc2)cc1 (centres undefined) | -0.36%
34 | Cc1nc2ccccc2n1C(=O)N1CCOCC1 | -1.41%
35 | C#CCN([C@H](C(=O)OC)C(C)CC)S(=O)(=O)c1ccccc1Br (some centres undefined) | 2.37%
36 | O=C(NNC(=S)NC1CCCCC1)c1ccccc1Cl | 0.05%
37 | COC(=O)c1cccc(Cn2ccc3ccc(-c4ccc5ccn(C(=O)C6CCCCC6)c5c4)cc32)c1 | 0.91%
38 | CC(C)(C)C1C/C(=C/c2ccco2)C(=O)/C(=C/c2ccco2)C1 (centres undefined) | 79.5% (active)
39 | COc1ccc2c(C)cc(SCC(=O)NCC3CCCO3)nc2c1 (centres undefined) | 5.4%
40 | COc1cccc(N2CCN(CC(=O)N(C)Cc3ccc(F)cc3)CC2)c1 | -2.54%
41 | CCc1c(-c2ccccc2)nc(N)c(C#N)c1-c1cccs1 | 0.5%
42 | O=C(Nc1cc2c3c(c1)C1CCCC1CN3CC1CCCC21)c1ccc([N+](=O)[O-])cc1 (centres undefined) | 0.76%

Row | SMILES | inhibition
43 | Cc1ccc(-n2c(SCC(=O)Nc3ccc(S(=O)(=O)Nc4nccs4)cc3)nnc2-c2cccnc2)cc1 | 8.17%
44 | Cn1c(SCC(=O)N2CCCC2)nnc1-c1ccc2c(c1)OCO2 | 0.18%
45 | CCOc1ccc(-n2c(SCC(=O)Nc3cc(C)c(NC(=O)c4ccccc4)cc3OC)nnc2-c2cccc(Cl)c2)cc1 | -4.78%
46 | O=C(Nc1nc(-c2ccco2)c(-c2ccco2)s1)c1ccco1 | 68.8% (active)
47 | O=C(N1CCOCC1)N1CC[C@H]2[C@H](CCCN2Cc2ccc(F)cc2)C1 | 3%
48 | COc1cc(-c2nnc(NC(=O)C3=COCCO3)o2)cc(OC)c1OC | 5.65%
49 | C=CCn1c(=S)[nH]c2scc(-c3ccco3)c2c1=O | 42.3% (active)
50 | COC(=O)[C@]12C[C@H](CC(=O)NCc3ccccc3)C(=O)N(CCC3=CCCCC3)C1=C[C@H](C(C)C)O[C@@H]2C1CC1 | -3.27%
51 | COc1cccc(CNC(=O)CNS(=O)(=O)c2ccc3nc(C)sc3c2)c1OC | 2.85%
52 | COc1ccc(S(=O)(=O)/N=C2\C=C(NS(=O)(=O)c3ccccc3)C(=O)c3ccccc32)cc1 | 15.6% (active)
53 | O=C(Nc1nnc(-c2ccccc2F)s1)c1ccccc1F | 5.09%
54 | COc1ccc(Cn2cc(CN3[C@@H](CC(C)C)COc4cc(Br)ccc4S3(=O)=O)nn2)cc1 | 3.34%
55 | O=C(NCCCc1ccccc1)[C@H](Cc1ccccc1)NC1(C(=O)NCCc2c[nH]c3ccccc23)CCC1 | -0.75%
56 | O=C(CCS(=O)(=O)c1ccccc1)Nc1ccc(Cl)c(Cl)c1 | -0.44%
57 | CCCCCN1CCCCC(NC(=O)C(C)CCC)C1=O (centres undefined) | -0.51%
58 | NNc1cccc(C=Cc2ccccc2)cc1=O | 29.3% (active)
59 | Cc1ccc(C)c(OCCC(=O)OCC(=O)N2CCN(c3ccccc3)CC2)c1 | -9.14%
60 | Cc1cc(SCC(=O)NCCN2C(=O)CSC2=O)nc2ccccc12 | 24.8% (active)
61 | CC1CN(/C=C/C(=O)C(F)(F)F)CC(C)O1 (centres undefined) | 1.92%
62 | CCC(=O)c1c(CC)c2n3c1=CC[C@H]3CC(Br)C=2 (some centres undefined) | -2.29%
63 | CC1(C(=O)NS(=O)(=O)c2ccc(C#N)cc2)CCN1C(=O)c1ccc(C2CCCCC2)cc1 (centres undefined) | -1.93%

Row | SMILES | inhibition
64 | COc1ccc(-n2c(COc3ccccc3)nnc2SCC(=O)Nc2ccc3c(c2)OCO3)cc1 | -0.67%
65 | O=C(NC1CCCCN(Cc2cccc(C(F)(F)F)c2)C1=O)c1ccccc1I (centres undefined) | -1.97%
66 | C=CCn1c2ccccc2c2nnc(SCc3[nH]c(=O)[nH]c3C(=O)CCCCC(=O)OCC)nc21 | 43.2% (active)
67 | COc1ccc(CN2CCN(Cc3cn(C)nc3-c3ccccc3)CC2CCO)c(C)c1C (centres undefined) | 3.11%
68 | O=C(CO/N=C/c1ccccc1O)NNC(=O)c1ccccc1Cl | 3.91%
69 | CCOC(=O)[C@]12CCCC3=C1N(CCC3)C(=O)[C@@H](CC(=O)NCC13CC4CC(CC(C4)C1)C3)C2 | 0.85%
70 | O=C(CSc1nnc(COc2ccccc2)n1Cc1ccco1)c1ccc2ccccc2c1 | 1.68%
71 | CCc1cc2c(SCC(=O)Nc3ncc(Cl)c(C)c3Cl)ncnc2s1 | 44.2% (active)
72 | O=C(NC1CCCCN(Cc2ccc(Cl)cc2)C1=O)c1ccc(Br)cc1 (centres undefined) | 2.38%
73 | CC(CN1CCOCC1)OC(=O)c1ccc(C(C)(C)C)cc1 (centres undefined) | 2.54%
74 | O=C(NCc1ccc(Cl)cc1)C1CCCN(c2nc3ccccc3o2)C1 (centres undefined) | -2.98%
75 | CN(C)[C@@H]1C(=O)C(C(N)=O)=C(O)[C@@]2(O)C(=O)C3=C(O)c4c(O)ccc(Cl)c4[C@@H](O)[C@H]3C[C@@H]12 | 38.5% (active)
76 | Cc1ccc(NC(=O)Cc2cccc(F)c2)c(S(=O)(=O)N2CCOCC2)c1 | 1.83%
77 | COc1ccc(C(=O)CSc2n[nH]c(N)n2)cc1 | -3.51%
78 | c1coc(CCNc2ncnc3ccc(-c4ccc5c(c4)OCO5)cc23)c1 | 2.41%
79 | CCn1c(SCC(C)=O)nc2sc3c(c2c1=O)CCCC3 | 4.15%
80 | O=C(Nc1ccccc1)N1CCN(Cc2nc3ccccc3c(=O)[nH]2)CC1 | -2.46%
81 | CC1CCN(C(=O)COC(=O)CCC(=O)c2cccs2)CC1 | 0.03%
82 | COc1cccc(CSc2nnc(-c3cccnc3)n2Cc2ccccc2)c1 | -2.05%
83 | CC(C)(C)c1ccc(CSc2nnc(-c3cccs3)o2)cc1 | -0.85%
84 | Cc1ccc(C(=O)OC(C)CN2CCOCC2)cc1 (centres undefined) | 57.5% (active)
